Inconclusive results are not listed. Active and inactive are the calls of the source. Unless noted, calls come from the whole dose curve.
Columns and labels:
[1] = qHTS for Inhibitors of the Functional Ribonucleoprotein Complex (vRNP) of Lassa (LASV) Arenavirus: LASV Primary Screen - GLuc reporter signal (AID 1347082; calls by dose curve; tested in HEK293 reporter line; note: series mostly up to about 57 µM; % is set by controls: 0 for no effect and ±100 for the full control effect; nearly all actives have a fitted effect of over 60% in size)
[2] = qHTS for Inhibitors of the Functional Ribonucleoprotein Complex (vRNP) of Lassa (LASV) Arenavirus: Viability assay - alamar blue signal for LASV Primary Screen (AID 1347083; calls by dose curve; tested in HEK293 reporter line; note: series mostly up to about 57 µM; % is set by controls: 0 for no effect and ±100 for the full control effect; nearly all actives have a fitted effect of over 80% in size)
[3] = qHTS for Inhibitors of the Functional Ribonucleoprotein Complex (vRNP) of Lymphocytic Choriomeningitis Arenaviruses (LCMV): Viability assay - alamar blue signal for LCMV Primary Screen (AID 1347085; calls by dose curve; tested in HEK293 reporter line; note: series mostly up to about 57 µM; % is set by controls: 0 for no effect and ±100 for the full control effect; nearly all actives have a fitted effect of over 80% in size)
[4] = target: Nucleoprotein (Lymphocytic choriomeningitis virus (strain Armstrong)) (UniProt P09992); experiment: qHTS for Inhibitors of the Functional Ribonucleoprotein Complex (vRNP) of Lymphocytic Choriomeningitis Arenaviruses (LCMV): LCMV Primary Screen - GLuc reporter signal (AID 1347086); note: series mostly up to about 57 µM; % is set by controls: 0 for no effect and ±100 for the full control effect; nearly all actives have a fitted effect of over 70% in size
[5] = Primary qHTS for inhibitors of MERS-S pseudo-typed particle cell entry (AID 1479149); note: nearly all actives have a fitted effect of over 60% in size; note: potency is the fitted concentration of half-maximal effect
[6] = Primary qHTS for Vero E6 cytotoxicity: counterscreen for inhibitors of SARS-S pseudo-typed particle cell entry (AID 1479150); conditions: outcome: dose series up to 57.1 µM unless noted
[7] = Confirmatory qHTS to identify inhibitors of SARS-CoV-2 cell entry (AID 1645844); note: potency is the fitted concentration of half-maximal effect; nearly all actives have a fitted effect of over 45% in size
How it was run: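 HEK293-ACE2 cells were pretreated 1 h with compound, then infected with MLV-based pseudoparticles bearing C-terminally truncated Wuhan-Hu-1 spike for 48 h at 37C; luciferase luminescence normalized to spike PP and bald PP wells.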

[8] = Cytotoxicity counterscreen for inhibitors of SARS-CoV-2 cell entry (AID 1645845); note: nearly all actives have a fitted effect of over 50% in size
How it was run: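 HEK293-ACE2 cells (Expi293F stably expressing human ACE2) seeded overnight, then compound for 1 h plus 48 h at 37C. Viability as ATP content by luminescence; normalized to wells with cells and media-only wells.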

[9] = VSVG counterscreen qHTS to identify inhibitors of SARS-CoV-2 cell entry (AID 1645847); note: potency is the fitted concentration of half-maximal effect; nearly all actives have a fitted effect of over 65% in size
How it was run: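 Luminescence read after 48 h infection at 37 C with VSV-G-pseudotyped MLV particles, following 1 h compound exposure of Expi293F cells stably expressing human ACE2; scaled between bald particle and VSV-G particle wells.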

[10] = Inducers of the Endoplasmic Reticulum Stress Response (ERSR) in human glioma: Validation (AID 504836; active = well fitted curve in the direction sought with a large enough effect; an effect the other way counts as inactive or inconclusive; note: 0% is about no effect)
How it was run: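 Stably transfected U87-MG glioma cells carrying a GRP78-based luciferase sensor; 16 h compound incubation. Luminescence end-point read 10 min after Bright-Glo addition at room temperature.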

[11] = Confirmatory qHTS for VERO E6 Cytotoxicity Assay: Counterscreen for SARS-CoV-2 CPE Assay (AID 1508605); note: series mostly up to about 20 µM; % is set by controls: 0 for no effect and ±100 for the full control effect; nearly all actives have a fitted effect of over 60% in size
[12] = Confirmatory qHTS for small molecule stabilizers of the endoplasmic reticulum resident proteome: Secreted ER Calcium Modulated Protein (SERCaMP) assay (AID 1508628; active = well fitted curve in the direction sought with a large enough effect; an effect the other way counts as inactive or inconclusive;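 note: SH-SY5Y cells given compound 16 h then thapsigargin 100 nM for 4 h; series mostly up to about 76 µM; % is set by controls: 0 for no effect and ±100 for the full control effect; nearly all actives have a fitted effect of over 40% in size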)
How it was run: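 We seeded SH-SY5Y-GLuc-SERCaMP cells, added compounds (three concentrations in the primary run, eleven up to 76.6 uM in confirmation), incubated 16 h, depleted ER calcium with thapsigargin, and read luciferase 4 h later.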

[13] = target: Cytochrome P450 1A2 (Homo sapiens) (UniProt P05177); experiment: p450-cyp1a2 (AID 410); note: potency is the fitted concentration of half-maximal effect
How it was run: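 Human CYP1A2 (20nM) demethylated Luciferin-ME at its Km (100uM) in 100mM KPO4. After 10 min compound preincubation, NADPH regeneration ran the reaction 60 min at room temperature. Luciferin was read by luminescence, normalized to 57 uM furafylline.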

[14] = target: Glucocorticoid receptor (Homo sapiens) (UniProt P04150); experiment: GR-GFP Redistribution (AID 450;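 active = compounds whose dose series gives a full or clear partial fitted curve of increased nuclear translocation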; note: potency is the fitted concentration of half-maximal effect); conditions: U2OS GR-GFP nuclear translocation, laser cytometry, 2 h
[15] = target: Glucocorticoid receptor (Homo sapiens) (UniProt P04150); experiment: GR-EFC Redistribution (AID 451); conditions: CHO-K1 GR-EFC translocation, beta-gal luminescence, 2 h; note: potency is the fitted concentration of half-maximal effect
How it was run: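 CHO-K1 cells expressing nuclear EA and GR-ED fragments of b-gal; compounds titrated up to 46 uM final, 2 h at 37 C. GR nuclear translocation read as complemented b-gal luminescence after 1 h RT detection.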

[16] = target: Mitogen-activated protein kinase 10 (Mus musculus) (UniProt Q61831); experiment: JNK3 AlphaScreen Assay (AID 530; active = well fitted curve in either direction with a large enough effect, not every such curve was filed as active;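 note: kinase came from lysate of stimulated human HepG2 cells; signal reports phosphorylation of biotinylated GST-cJun 1-79 at Ser73 with 10 µM ATP; series mostly up to about 57 µM; % is set by controls: 0 for no effect and ±100 for the full control effect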)
How it was run: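 qHTS format: compounds tested as titrations against IL-1beta/TNF-alpha-activated HepG2 lysate JNK3 with biotin-GST-cJun substrate and 10 uM ATP at room temperature. Loss of anti-phospho-cJun AlphaScreen signal indicates inhibition.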

[17] = target: Cytochrome P450 3A4 (Homo sapiens) (UniProt P08684); experiment: qHTS Assay for Inhibitors and Substrates of Cytochrome P450 3A4 (AID 884; active = well fitted curve in the direction sought with a large enough effect; an effect the other way counts as inactive or inconclusive; note: potency is the fitted concentration of half-maximal effect; nearly all actives have a fitted effect of over 50% in size)
How it was run: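 20 nM human CYP3A4 with 25 uM Luciferin-PPXE (at KM) in 200 mM KPO4, preincubated 10 min with compound; NADPH regeneration started a 60 min RT reaction. Luciferin detected by luminescence, normalized to 57 uM ketoconazole as full inhibition.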

[18] = target: Cytochrome P450 3A4 (Homo sapiens) (UniProt P08684); experiment: qHTS Assay for Activators of Cytochrome P450 3A4 (AID 885; active = well fitted curve in the direction sought with a large enough effect; an effect the other way counts as inactive or inconclusive; note: nearly all actives have a fitted effect of over 65% in size)
How it was run: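 Quantitative HTS format: compounds preincubated with 20nM human CYP3A4 and Luciferin-PPXE substrate at KM, reaction started by NADPH regeneration, stopped after 60 min, luciferase luminescence read 20 min later.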

[19] = Cell Viability qHTS for small molecule stabilizers of the endoplasmic reticulum resident proteome (AID 1508629; active = well fitted curve in the direction sought with a large enough effect; an effect the other way counts as inactive or inconclusive;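 note: human SH-SY5Y neuroblastoma cells carrying the GLuc-SERCaMP reporter; compound exposure about 46 h in total before the viability read; % is set by controls: 0 for no effect and ±100 for the full control effect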); conditions: cell viability counter-screen, 100 nM thapsigargin for final 4 h
[20] = target: Alpha-galactosidase (Coffea arabica) (UniProt Q42656); experiment: Counterscreen for Glucocerebrosidase Inhibitors: qHTS Assay for Coffee Bean alpha-Galactosidase at pH 4.5 (AID 957; active = well fitted curve in the direction sought with a large enough effect; an effect the other way counts as inactive or inconclusive;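 note: series mostly up to about 77 µM; plate controls were enzyme alone for no effect and no enzyme for full effect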)
How it was run: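 Green coffee bean enzyme (2 nM final) was incubated with compounds (0.7 nM to 77 uM) and 4-methylumbelliferyl alpha-D-galactopyranoside (80 uM final) in 50 mM citric acid, 0.005% Tween-20, pH 4.5, 20 min at room temperature; AC50 from Hill fits.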

[21] = target: Alpha-galactosidase (Coffea arabica) (UniProt Q42656); experiment: Counterscreen for Glucocerebrosidase Inhibitors: qHTS Assay for Coffee Bean alpha-Galactosidase at pH 5.9 (AID 998; active = well fitted curve in the direction sought with a large enough effect; an effect the other way counts as inactive or inconclusive;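 note: plate controls were uninhibited enzyme for no effect and no-enzyme basal signal for full effect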)
How it was run: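 Green coffee bean enzyme (2 nM) with 4-methylumbelliferyl alpha-D-galactopyranoside (80 uM) in 50 mM citric acid, 0.005% Tween-20, pH 5.9, 20 min at room temperature; compounds 0.7 nM–77 uM. Stopped at pH 10, fluorescence Ex365/Em440; Hill-fit AC50.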

[22] = Validation screen for inhibitors of Lassa infection (AID 463096); note: % is set by controls: 0 for no effect and ±100 for the full control effect
[23] = Primary qHTS for Huh7 cytotoxicity: counterscreen for inhibitors of MERS-S pseudotyped particle cell entry (AID 1479147); conditions: outcome: dose series up to 57.1 µM unless noted
[24] = Primary qHTS for small molecule stabilizers of the endoplasmic reticulum resident proteome: Secreted ER Calcium Modulated Protein (SERCaMP) assay (AID 1508630; active = well fitted curve in the direction sought with a large enough effect; an effect the other way counts as inactive or inconclusive; note: % is set by controls: 0 for no effect and ±100 for the full control effect)
How it was run: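 GLuc-SERCaMP-expressing SH-SY5Y cells, pretreated 16 h with compound, are challenged with thapsigargin to empty ER calcium stores; after 4 h, coelenterazine is added directly to the medium and luminescence is imaged.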

Nucleoprotein (Lymphocytic choriomeningitis virus (strain Armstrong)), sequence (P09992 whole entry, looked up): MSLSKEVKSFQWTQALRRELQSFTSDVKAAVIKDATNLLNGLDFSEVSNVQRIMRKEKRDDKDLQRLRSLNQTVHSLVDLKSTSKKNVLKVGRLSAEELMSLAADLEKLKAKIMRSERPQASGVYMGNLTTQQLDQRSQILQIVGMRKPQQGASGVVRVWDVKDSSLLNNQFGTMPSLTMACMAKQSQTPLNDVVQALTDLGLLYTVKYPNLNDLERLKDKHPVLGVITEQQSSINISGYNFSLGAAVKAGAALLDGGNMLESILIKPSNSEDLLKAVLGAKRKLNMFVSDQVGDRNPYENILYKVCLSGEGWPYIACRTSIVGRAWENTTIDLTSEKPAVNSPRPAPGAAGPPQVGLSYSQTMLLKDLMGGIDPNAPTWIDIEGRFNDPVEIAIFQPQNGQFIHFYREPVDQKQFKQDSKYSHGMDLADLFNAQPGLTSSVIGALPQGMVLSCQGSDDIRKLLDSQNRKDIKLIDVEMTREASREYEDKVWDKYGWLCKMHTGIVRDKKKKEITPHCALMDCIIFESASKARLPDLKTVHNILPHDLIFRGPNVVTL
Cytochrome P450 3A4 (Homo sapiens), sequence (P08684 whole entry, looked up): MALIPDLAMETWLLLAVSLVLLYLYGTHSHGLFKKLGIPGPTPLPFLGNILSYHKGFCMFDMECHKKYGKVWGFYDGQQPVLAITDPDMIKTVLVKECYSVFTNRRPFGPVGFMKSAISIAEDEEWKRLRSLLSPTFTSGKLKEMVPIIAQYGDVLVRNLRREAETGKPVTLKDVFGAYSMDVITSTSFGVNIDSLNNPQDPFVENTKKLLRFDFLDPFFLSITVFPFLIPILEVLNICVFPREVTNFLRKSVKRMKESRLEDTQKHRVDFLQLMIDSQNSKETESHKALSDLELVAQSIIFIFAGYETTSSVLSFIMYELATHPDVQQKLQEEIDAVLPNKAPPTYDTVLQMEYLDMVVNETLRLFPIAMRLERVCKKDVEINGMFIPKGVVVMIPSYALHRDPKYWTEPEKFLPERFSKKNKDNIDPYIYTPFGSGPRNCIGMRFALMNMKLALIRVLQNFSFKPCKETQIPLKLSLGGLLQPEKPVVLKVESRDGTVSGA
Alpha-galactosidase (Coffea arabica), sequence (Q42656 whole entry, looked up): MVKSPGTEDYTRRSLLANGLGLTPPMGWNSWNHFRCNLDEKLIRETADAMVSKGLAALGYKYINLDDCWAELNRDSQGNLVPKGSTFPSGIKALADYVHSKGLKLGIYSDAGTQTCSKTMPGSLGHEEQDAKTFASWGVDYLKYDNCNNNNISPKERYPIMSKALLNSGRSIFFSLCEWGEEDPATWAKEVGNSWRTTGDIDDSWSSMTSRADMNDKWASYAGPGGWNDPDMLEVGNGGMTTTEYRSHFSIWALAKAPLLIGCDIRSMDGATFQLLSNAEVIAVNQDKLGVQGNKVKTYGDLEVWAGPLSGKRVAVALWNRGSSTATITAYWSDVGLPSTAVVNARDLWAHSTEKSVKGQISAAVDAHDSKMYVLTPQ
Glucocorticoid receptor (Homo sapiens), sequence (P04150 whole entry, looked up, the tested form may be a part): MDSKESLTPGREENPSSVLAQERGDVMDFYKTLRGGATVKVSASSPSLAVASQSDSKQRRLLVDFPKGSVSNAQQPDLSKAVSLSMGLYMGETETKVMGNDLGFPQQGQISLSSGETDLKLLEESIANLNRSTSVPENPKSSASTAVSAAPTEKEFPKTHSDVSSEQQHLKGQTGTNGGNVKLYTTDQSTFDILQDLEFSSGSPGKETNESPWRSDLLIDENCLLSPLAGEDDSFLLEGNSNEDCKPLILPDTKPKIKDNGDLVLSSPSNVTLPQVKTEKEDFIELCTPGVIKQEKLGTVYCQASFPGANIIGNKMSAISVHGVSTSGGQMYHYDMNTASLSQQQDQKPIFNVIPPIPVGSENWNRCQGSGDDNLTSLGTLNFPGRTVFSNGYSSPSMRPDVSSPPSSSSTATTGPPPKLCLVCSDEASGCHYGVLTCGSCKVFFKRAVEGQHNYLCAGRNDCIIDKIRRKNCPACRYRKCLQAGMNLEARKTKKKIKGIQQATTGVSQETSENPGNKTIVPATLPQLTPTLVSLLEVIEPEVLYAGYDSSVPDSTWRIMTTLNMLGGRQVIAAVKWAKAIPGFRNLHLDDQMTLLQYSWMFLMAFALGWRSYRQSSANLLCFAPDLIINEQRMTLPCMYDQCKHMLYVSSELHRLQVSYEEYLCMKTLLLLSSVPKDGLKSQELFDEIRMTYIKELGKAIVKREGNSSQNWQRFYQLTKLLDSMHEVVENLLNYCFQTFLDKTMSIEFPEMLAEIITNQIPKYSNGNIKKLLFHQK
Cytochrome P450 1A2 (Homo sapiens), sequence (P05177 whole entry, looked up): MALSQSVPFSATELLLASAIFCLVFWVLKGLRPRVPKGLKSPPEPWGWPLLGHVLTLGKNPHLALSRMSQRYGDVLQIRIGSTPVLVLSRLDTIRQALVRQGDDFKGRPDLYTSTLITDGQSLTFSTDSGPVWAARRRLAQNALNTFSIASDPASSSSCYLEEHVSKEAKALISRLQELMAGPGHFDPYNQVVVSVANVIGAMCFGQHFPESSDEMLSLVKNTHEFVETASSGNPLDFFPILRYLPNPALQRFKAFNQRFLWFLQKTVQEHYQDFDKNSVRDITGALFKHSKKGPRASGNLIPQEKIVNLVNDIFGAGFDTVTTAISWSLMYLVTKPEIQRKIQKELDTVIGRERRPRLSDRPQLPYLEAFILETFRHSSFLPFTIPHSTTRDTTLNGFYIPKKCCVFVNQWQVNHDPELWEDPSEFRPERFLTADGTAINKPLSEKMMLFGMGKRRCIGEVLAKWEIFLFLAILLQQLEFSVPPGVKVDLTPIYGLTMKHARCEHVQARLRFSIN

Cc1c(-c2ccc(O)cc2)n(Cc2ccc(OCCN3CCCCCC3)cc2)c2ccc(O)cc12
inactive: Potency [1] | Potency [2] | Potency [3] | Potency [4] | outcome [6] | Potency [8]
active: Potency [5] 10 µM | Potency [7] 15.2 µM | Potency [9] 27.1 µM

Clc1ccc2c(c1)N=C(N1CCNCC1)c1ccccc1N2
inactive: outcome [10] | Potency [1] | Potency [2] | Potency [3] | Potency [4] | Potency [11]

OC[C@@H]1[C@@H](O)[C@H](O)[C@H]2[C@@H](O)CCN21
inactive: Potency [1] | Potency [2] | Potency [3] | Potency [4] | Potency [12]

CCCOc1ccc2[nH]cc(C3=CCNCC3)c2n1
inactive: Potency [14] > 46 µM | Potency [15] > 46 µM | outcome [16] | Potency [18] | Potency [1] | Potency [2] | Potency [3] | Potency [4] | max response [19] 2.34%
active: Potency [13] 0.126 µM | Potency [17] 2.51 µM

NC(N)=NCc1cccc(I)c1
inactive: outcome [20] | outcome [21] | Potency [22] | outcome [10] | Potency [1] | Potency [2] | Potency [3] | Potency [4] | outcome [23] | Potency [5] | outcome [6] | Potency [8]

CCN1C[C@]2(C)CC[C@H](OC)[C@@]34[C@H]1C1(OCO[C@@]15C[C@H](OC)C1C[C@]3(O)C5[C@H]1OC)[C@@H](O)[C@H]24
inactive: Potency [1] | Potency [2] | Potency [3] | Potency [4] | Potency [24]

CC(C)c1cc(C(C)C)c(CC(=O)NS(=O)(=O)Oc2c(C(C)C)cccc2C(C)C)c(C(C)C)c1
inactive: Potency [1] | Potency [2] | Potency [3] | Potency [4] | Potency [8]

From PubChem BioAssay (NCATS)
